In PubChem BioAssay (NCI):
This is part of a sample that, as a whole, favours compounds with a hit. Of some 79,000 tested, about 15% had one in any assay. Values without a mark were called inactive. Activity calls are given as the source filed them. Rule as the data show it: active = growth inhibition above about 70%; inactive = the rest.

Key:
[1] = NCI Yeast Anticancer Drug Screen. Data for the rad50 strain (AID 155);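 also: 0% = growth of vehicle-only cultures of the same strain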; settings: S. cerevisiae rad50 strain growth inhibition, active compounds read high
Summary of the method: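 Relative growth inhibition (compound vs vehicle) was measured in yeast with a defined repair-gene alteration.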

[2] = NCI Yeast Anticancer Drug Screen. Data for the mec2-1 strain (AID 157); settings: S. cerevisiae mec2-1 strain, active compounds read high
Summary of the method: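 Vehicle-treated cultures served as reference for growth inhibition of compound-exposed mec2-1 yeast.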

[3] = NCI Yeast Anticancer Drug Screen. Data for the sgs1 mgt1 strain (AID 161);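 also: 0% = growth of cultures given vehicle only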; settings: S. cerevisiae sgs1 mgt1 strain, active compounds read high
Summary of the method: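 Test agents were incubated with a DNA-repair-mutant yeast strain. Growth was then read and compared against vehicle-treated controls.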

[4] = NCI Yeast Anticancer Drug Screen. Data for the cln2 rad14 strain (AID 165);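 also: 0% = growth equal to vehicle treated cultures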; settings: S. cerevisiae cln2 rad14 strain, active compounds read high
Summary of the method: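 Each compound was tested on cln2 rad14 yeast. Inhibition of growth was calculated against vehicle-exposed controls.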

[5] = NCI Yeast Anticancer Drug Screen. Data for the bub3 strain (AID 167); settings: S. cerevisiae bub3 mutant strain, active compounds read high
Summary of the method: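 Screening used yeast with an engineered genetic alteration affecting cell cycle control. Compound-exposed cultures were compared with vehicle cultures, and reduced growth was taken as inhibition.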

[6] = NCI Yeast Anticancer Drug Screen. Data for the mlh1 rad18 strain (AID 175); settings: S. cerevisiae mlh1 rad18 strain growth inhibition, active compounds read high
Summary of the method: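 Vehicle-treated cultures served as the reference for growth inhibition in a yeast strain carrying DNA damage repair alterations exposed to each compound.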

[7] = at 5.0 µM (retest, dose inferred, filed as 0.5)
[8] = at 50.0 µM (retest, dose inferred, filed as 5.0)

Row | Compound | growth inhibition [1, 7] | growth inhibition [1, 8] | growth inhibition ([1]; at 50.0 µM) | growth inhibition [2, 7] | growth inhibition [2, 8] | growth inhibition ([2]; at 50.0 µM) | growth inhibition [3, 7] | growth inhibition [3, 8] | growth inhibition ([3]; at 50.0 µM) | growth inhibition [4, 7] | growth inhibition [4, 8] | growth inhibition ([4]; at 50.0 µM) | growth inhibition [5, 7] | growth inhibition [5, 8] | growth inhibition ([5]; at 50.0 µM) | growth inhibition [6, 7] | growth inhibition [6, 8] | growth inhibition ([6]; at 50.0 µM)
1 | Oc1c(I)cc(I)cc1I | -6% | 91% (active) | 38% | -3% | 95% (active) | 43% | -9% | 53% | 7.7% | -4% | 94% (active) | -32.6% | -5% | 82% (active) | 67.6% | -3% | 92% (active) | 63.4%
2 | [O]=[Sb]([OH])([OH])[c]1ccc(NC2OC(CO)C(O)C(O)C2O)cc1 (stereo not given) | 0% | -6% | 6.45% | 0% | -2% | 5.65% | -1% | -20% | -13.8% | 0% | -12% | -0.2% | 2% | -1% | 91.8% (active) | 1% | -3% | -10.4%
3 | CC1(C)C2CCC([CH2][Hg][Cl])C1C2 (stereo not given) | 99% (active) | 98% (active) | 98.8% (active) | 100% (active) | 95% (active) | 99.2% (active) | 100% (active) | 97% (active) | 99.2% (active) | 99% (active) | 98% (active) | 99% (active) | 99% (active) | 98% (active) | 99.3% (active) | 100% (active) | 98% (active) | 99% (active)
4 | CCC[CH2][Sn]1([CH2]CCC)[O]C(=O)c2ccc(C)cc2[O]1 | 79% (active) | 99% (active) | 98.8% (active) | 84% (active) | 99% (active) | 99.3% (active) | 85% (active) | 98% (active) | 99.2% (active) | 76% (active) | 98% (active) | 98% (active) | 84% (active) | 98% (active) | 98.7% (active) | 82% (active) | 97% (active) | 98.8% (active)
5 | CCN1CCC(O)(c2ccc(O)cc2)C(C(=O)c2ccc(O)cc2)C1 (stereo not given) | -9% | -9% | 72% (active) | -9% | 8% | 82.6% (active) | 6% | 13% | 91.3% (active) | 18% | 21% | 7.1% | -9% | 19% | 13.3% | 1% | 29% | 86.7% (active)
6 | CC(=O)[O-].CC(=O)[O-].O=C(N/N=C/c1cc(Cl)cc(Cl)c1[OH2+])c1ccncc1.[Zn+2] | 4% | 9% | 31% | -1% | 11% | 48.4% | 7% | 30% | 60.8% | 0% | -4% | 38% | 1% | 10% | 32.6% | 2% | 11% | 70% (active)
7 | O=C(CBr)NC1CCCCC1 | 1% | 93% (active) | 81% (active) | 4% | 94% (active) | 90.6% (active) | 4% | 93% (active) | 82.8% (active) | 2% | 91% (active) | 60% | 6% | 94% (active) | 85.2% (active) | -2% | 96% (active) | 93% (active)
8 | CCC[CH2][Sn]1([CH2]CCC)[O]C(=O)c2cccc(OC)c2[O]1 | 93% (active) | 99% (active) | 97.8% (active) | 95% (active) | 99% (active) | 98% (active) | 93% (active) | 98% (active) | 99.2% (active) | 93% (active) | 98% (active) | 98.4% (active) | 94% (active) | 97% (active) | 98.4% (active) | 88% (active) | 98% (active) | 98.9% (active)
9 | CNC1C(O)CC(OC2C/C=C(\C)C/C(C)=C/C=C/CCC(C)CNC(=O)/C=C/C=C/C2C)OC1C (stereo not given) | -6% | 99% (active) | 14.4% | 19% | 100% (active) | 63.1% | 31% | 100% (active) | 98.3% (active) | -14% | 99% (active) | 99.2% (active) | 20% | 100% (active) | 99.5% (active) | 18% | 100% (active) | 99.1% (active)
10 | CCOc1c(Br)cc(N=Cc2ccc(N(CCCl)CCCl)c(OC)c2)cc1Br | 6% | 80% (active) | 85.2% (active) | -5% | 79% (active) | 45.8% | -86% | 69% | 76.2% (active) | -3% | 49% | 44.4% | -11% | -16% | -15.8% | 73% (active) | 95% (active) | 86.8% (active)
